# Sampled rows, rich in hits. Any-hit rate of the full collection: about 3%.
# TrxR1 inh – blocks rat thioredoxin reductase 1; Potency, µM (doses to about 114 µM), most hits filed as inhibitors; AID 588453; recombinant rTrxR1, NADPH fluorescence consumption, selenite substrate; 390,000 tested, 1% active; O89049; further: nearly all actives have a fitted effect of over 65% in size
#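 Rat TrxR1 (90 nM in the dispensed reagent) was pre-reduced with 400 uM NADPH for 5 min at room temperature, then incubated with compound for 15 min. After 400 uM selenite was added, NADPH fluorescence (Ex 340/Em 450 nm) was followed for 8 min.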
# TrxR1 substrate – is turned over as a substrate by rat TrxR1 | O89049 | purified TrxR1 substrate turnover, NADPH consumption readout | Potency, µM (titrated, usually from 114 µM) | 390,000 tested, 0.01% active; further: nearly all actives have a fitted effect of over 50% in size
#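 Rat TrxR1, dispensed at 90 nM, was prereduced with 400 uM NADPH (final) for 5 min at ~22 deg C, then incubated with compound 15 min before 400 uM selenite. A first-read NADPH fluorescence drop versus no-compound background flagged substrates.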
# Nrf2 block – Nrf2 pathway inhibition; 360,000 tested, 2.1% active; A549 ARE-Fluc reporter, luciferase luminescence, 18-24 h; AID 504444; Potency, µM (top dose mostly 46 µM), hits mostly inhibitors; further: nearly all actives have a fitted effect of over 60% in size
#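 Reporter: ARE-Fluc in A549. Exposure: 18-24 h, 37 °C, 5% CO2, 5% FBS OPTI-MEM. Readouts: fluorescent cytotoxicity (CellTiter-Fluor), then luminescent Nrf2 signal after BugLite.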
# GALK inhibitor – galactokinase (human) inhibition | Purified GALK, Kinase-Glo residual ATP luminescence | Potency, µM (titrated, usually from 57.5 µM), hits mostly inhibitors | 270,000 tested, 0.007% active
# Target sequence (P51570 whole entry, looked up): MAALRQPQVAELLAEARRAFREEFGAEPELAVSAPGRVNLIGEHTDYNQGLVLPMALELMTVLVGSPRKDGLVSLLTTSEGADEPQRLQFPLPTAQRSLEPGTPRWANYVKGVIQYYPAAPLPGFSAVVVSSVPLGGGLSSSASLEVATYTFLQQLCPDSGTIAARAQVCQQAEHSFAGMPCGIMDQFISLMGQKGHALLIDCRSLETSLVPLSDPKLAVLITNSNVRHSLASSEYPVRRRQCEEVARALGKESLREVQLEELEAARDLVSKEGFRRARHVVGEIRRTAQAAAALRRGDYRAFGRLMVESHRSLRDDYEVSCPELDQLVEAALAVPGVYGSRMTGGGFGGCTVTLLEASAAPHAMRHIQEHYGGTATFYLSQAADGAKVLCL
#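 Kinase-Glo Plus luminescence measured ATP left after a 1 h room-temperature reaction. The reaction used 5 nM GALK, 100 uM galactose and 35 uM ATP at pH 8.0 (20 mM HEPES, 5 mM MgCl2, 60 mM NaCl, 1 mM DTT, 0.01% BSA).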
# A549 tox – A549 cytotoxicity, counter-screen for Nrf2 inhibitors; Potency, µM (titrated, usually from 46 µM), hits mostly inhibitors; 390,000 tested, 0.16% active; A549 ARE-Fluc cells, CellTiter-Fluor viability, 18-24 h
#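 A549 ARE-Fluc cells in 5% FBS OPTI-MEM, 5000 cells/well, rested 2 h then exposed to compounds in concentration-response for 18-24 h at 37 °C. Viability by CellTiter-Fluor fluorescence (Ex 405/Em 525) after 30 min; luciferase luminescence (BugLite, 15 min, RT) read afterwards.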
# Nrf2 ARE act – Nrf2 pathway activation; AREc32 ARE-luciferase reporter (MCF7-derived line), luminescence, 24 h; Potency, µM (highest dose often 46.1 µM), usual class: activators; 410,000 tested, 0.31% active; AID 624171; further: nearly all actives have a fitted effect of over 65% in size
#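 AREc32_Fluc, 1000 cells/well, OPTI-MEM + 5% FBS, o/n 37 deg C 5% CO2; 23 nL cpd by pin tool, 24 hr; Steady-Glo 30 min RT, luminescence.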
# Numbers stand for hits; – = inactive; ? = inconclusive; · = no result shown; ! = a repeat was not active; [ ] = remark or other dose. The call rests on the fitted dose curve; in most records, active means well fitted curve in the direction sought with a large enough effect; inconclusive means small, poorly fitted or top-dose-only effect, or another doubt; inactive means no such curve, though single readings can be large; an effect the other way counts as inactive or inconclusive.
SMILES,TrxR1 inh,TrxR1 substrate,Nrf2 block,GALK inhibitor,A549 tox,Nrf2 ARE act
Cc1[nH]c2ccccc2c1N=Nc1ccc(F)cc1,–,–,25.9µM,–,?,?
CCC1CCc2nc3sc(C(=O)Nc4ccc(F)cc4F)c(N)c3cc2C1 (stereo not given),–,–,–,·,–,–
CCOc1ccc(S(=O)(=O)NCCC(=O)Nc2nnc(C)s2)cc1,–,–,–,–,–,–
Cc1ccc(Cl)cc1NC(=O)c1cc(S(=O)(=O)N2CCCCCC2)cn1C,–,–,·,·,–,–
COc1cc(-c2nnc3sc(C4CCCCC4)nn23)cc(OC)c1OC,–,–,13µM,–,–,–
CCOc1cc(C(=O)Nc2ccc(NC(=O)c3cc4ccccc4o3)c(OC)c2)cc(OCC)c1OCC,–,–,–,·,–,–
CCCC(=O)N1CCN(c2ccc(NC(=O)c3cc4ccccc4o3)cc2Cl)CC1,–,–,13µM,–,?,–
Cc1nc([N+](=O)[O-])c(Br)n1Cc1ccccc1,16µM,–,?,–,–,10µM
CCc1cccc2c(C(=O)COC(=O)c3ccc([N+](=O)[O-])s3)c[nH]c12,–,–,?,–,21µM,–
CC(=O)N1CCC2(CC1)C(C#N)=C(N)OC1=C2C(=O)CC(C)(C)C1,–,–,–,–,–,–
COc1cccc(CNC(=O)C2CCN(c3nnc(-n4c(C)ccc4C)s3)CC2)c1OC,–,–,–,·,–,?
CCC(=O)N1c2ccc(S(=O)(=O)N3CCN(c4cc(C)ccc4C)CC3)cc2CC1C (stereo not given),–,–,16.4µM,–,–,–
CCCCN1C(=O)c2[nH]nc(-c3ccccc3O)c2C1c1ccc(OCc2ccccc2)c(OC)c1 (stereo not given),–,–,?,·,–,–
CCCCNC(=O)c1nn(C)c2c1CSc1ccccc1-2,–,–,21µM,·,–,–
Cc1ccc(-c2nnc(SCc3ccccc3C#N)o2)cc1,–,–,?,·,–,–
COc1ccc(F)cc1CSc1nnnn1-c1ccc(O)cc1,–,–,–,–,–,–
CC(=O)c1ccc(S(=O)(=O)N2CCN(C(=O)c3ccc(-n4nc(C)c(Cl)c4C)cc3)CC2)cc1,–,–,26µM,·,–,–
CC(/C=N/NC(=O)c1n[nH]c2c1CCC2)=C\c1ccccc1,–,–,–,–,?,–
CCC1CCCCN1S(=O)(=O)c1ccc(NC(=O)c2nc(S(C)(=O)=O)ncc2Cl)cc1 (stereo not given),7.1µM,–,?,–,?,–
CCc1ccc(S(=O)(=O)Nc2c(NC3CCCCC3)c3ccccc3oc2=O)cc1,–,–,25.9µM,–,–,–
CCOC(=O)c1ccc(NC(=O)CSc2nc(-c3ccc(OC)cc3)cc(C(F)(F)F)c2C#N)cc1,–,–,?,·,–,–
CCSc1nnc(NC(=O)CSc2nc3c(c(=O)n2CC)SC(C)C3)s1 (stereo not given),–,–,18µM,–,–,–
CC1CCC(NC(=O)c2ccc3c(c2)S(=O)(=O)c2ccccc2C3=O)CC1 (stereo not given),–,–,16µM,·,–,–
CCOc1ccc(CNC(=O)c2ccc(NC(=O)N3CCSc4ncccc43)cc2)cc1,–,–,–,·,–,–
Cc1nn(C)c(C)c1NS(=O)(=O)c1ccc(N2CCCC2=O)cc1,–,–,14.6µM,–,–,–
SMILES,TrxR1 inh,TrxR1 substrate,Nrf2 block,GALK inhibitor,A549 tox,Nrf2 ARE act
O=C(NCCOc1ccccc1F)c1cccc(S(=O)(=O)N2CCN(c3ccccc3)CC2)c1,–,–,4.61µM,·,–,–
CCc1cc2c(NCc3ccco3)ncnc2s1,–,–,?,–,–,3.55µM
CCn1nc(C)c(CNC(=O)c2cc(COc3ccc(C)nc3)on2)c1C,–,–,23.1µM,–,–,–
O=C(c1ccc2c(c1)N(Cc1ccccc1Cl)C(=O)c1ccccc1S2)N1CCCC1,–,–,·,·,–,–
CCC(C)Nc1nc(C)nc2c1oc1ccccc12 (stereo not given),–,–,20.6µM,–,–,–
Cc1ccccc1OC(=O)CSc1nnc(-c2ccc(F)cc2)o1,–,–,?,·,–,–
O=C1/C(=C/C=C/c2ccco2)SC(=S)N1NS(=O)(=O)c1ccccc1,44.7µM,–,–,·,–,–
Cc1ccc2nc(/C(C#N)=C\c3ccc([N+](=O)[O-])o3)[nH]c2c1,?,–,–,–,?,?
CCOc1ccc(-c2noc(CSc3nnc(-c4ccccc4)n3-c3ccccc3)n2)cc1,–,–,?,·,–,–

# Compound activity from PubChem.
